From PubChem
RORg inh: inhibitors of mouse ROR gamma transcriptional activity; hit rate 5.4% among 310,000; Potency, µM (highest dose often 53.6 µM), inactives show top-dose activity change, negative = inhibition, actives largely listed as inhibitors; Drosophila S2 Gal4-RORgamma UAS-luciferase reporter, 20 h; AID 2551; further: nearly all actives have a fitted effect of over 60% in size
Target sequence (P51450 whole entry, looked up, the tested form may be a part): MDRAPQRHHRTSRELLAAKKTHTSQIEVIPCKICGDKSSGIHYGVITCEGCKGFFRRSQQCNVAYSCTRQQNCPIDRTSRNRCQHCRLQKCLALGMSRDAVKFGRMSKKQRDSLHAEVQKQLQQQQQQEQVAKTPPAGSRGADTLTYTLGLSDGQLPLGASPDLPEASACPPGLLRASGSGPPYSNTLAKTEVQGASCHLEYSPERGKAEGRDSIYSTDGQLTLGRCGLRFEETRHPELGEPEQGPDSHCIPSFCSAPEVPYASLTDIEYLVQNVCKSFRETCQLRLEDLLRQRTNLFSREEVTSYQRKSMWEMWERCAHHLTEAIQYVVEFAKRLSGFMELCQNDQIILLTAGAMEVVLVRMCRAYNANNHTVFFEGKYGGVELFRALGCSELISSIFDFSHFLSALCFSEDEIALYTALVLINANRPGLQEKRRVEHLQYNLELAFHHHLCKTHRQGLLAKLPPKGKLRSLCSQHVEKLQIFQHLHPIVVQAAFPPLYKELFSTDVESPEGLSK
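Stably transfected Drosophila Schneider cells are the test system, with ROR gamma fused to Gal4 and luciferase under UAS control; luminescence is read after 20 hr of 700 uM copper sulfate induction at ambient temperature.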
VP16 counter: counter-screen for ROR gamma inhibitors: Gal4-VP16 reporter. Drosophila S2 Gal4-VP16 UAS-luciferase, luminescence, 20 h. hit rate 3.5% among 310,000. Potency, µM (series often up to 53.6 µM), for inactives: at the top dose activity, negative = inhibition, hits mostly inhibitors;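 further: Gal4-VP16 expression switched on by copper sulfate through the metallothionein promoter; nearly all actives have a fitted effect of over 50% in size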
Luc counter: counter-screen: inhibitors of Kinase-Glo firefly luciferase; Q27757; Kinase-Glo luciferase, ATP luminescence, 8 min; Potency, µM (doses to about 38.3 µM), without a hit: at the highest dose activity change, negative = inhibition, usual class: inhibitors; hit rate 0.28% among 200,000; AID 1379; further: nearly all actives have a fitted effect of over 60% in size
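Compound is pinned into ATP-containing buffer (10 uM ATP, imidazole pH 7.2, 7 mM MgCl2). Kinase-Glo luciferase reagent is then added. Light output is recorded following an 8-min room-temperature incubation.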
Numbers without * were called inactive; ? = inconclusive; · = no result shown; [ ] = remark or other dose. A selection: hits, their analogues and other compounds. The true share with any hit is near 6.2%. The call rests on the fitted dose curve; in most records, active means well fitted curve in the direction sought with a large enough effect; inconclusive means small, poorly fitted or top-dose-only effect, or another doubt; inactive means no such curve, though single readings can be large; an effect the other way counts as inactive or inconclusive. On the % scale 0 is the no-effect control and ±100 the full control effect; potency means the concentration at half of the fitted maximal effect.

SMILES	RORg inh	VP16 counter	Luc counter
CC1Cc2ccccc2N1C(=S)NC(=O)c1cccc(Br)c1 (configuration not stated)	1.12µM*	0.794µM*	-5.9%
Cc1ccc(C(=O)/C=C2\NCCNC2=O)cc1	?	2.8%	-11.9%
COCCNC(=O)C1(CC(C)C)C=CCN1C(=O)OC (configuration not stated)	32.8%	28.1%	-3.3%
CC1(C)CC(NC(=S)Nc2ccc([N+](=O)[O-])cc2)CC(C)(C)N1	0.4%	8.3%	3.2%
Cc1cc(C)n(-c2nc(NCCN(C)C)c3c4c(sc3n2)COC(C)(C)C4)n1	15.8µM*	-19.0%	·
CN(C)CCCOc1c2ccccc2n(Cc2ccccc2)[n+]1[O-]	3.8%	0.0%	·
CCC1=NN(C(=O)Cc2ccc([N+](=O)[O-])cc2)C(O)(c2ccncc2)C1 (configuration not stated)	17.8µM*	3.2%	-0.4%
O=C(CC(=O)N/N=C\c1ccc([N+](=O)[O-])cc1)NCCc1ccccc1	41.8%	22.6%	0.8%
O=C(N/N=C/c1ccccc1O)c1cc(=O)[nH]c2ccccc12	7.94µM*	?	3.8%
CCCCCCCC(=O)N/N=C(/C)c1c(O)cc(C)oc1=O	8.91µM*	22.4µM*	-3.0%
COc1cccc(-c2nc3ccc(C(=O)NC(C)Cc4cccnc4)cc3o2)c1 (configuration not stated)	-9.4%	?	·
O=C(NN=C1CCCC1)c1sc2ccccc2c1Cl	11.2µM*	?	1.5%
CCOC(=O)CSc1nc2sc3c(c2c(=O)[nH]1)CC(C)(CC)OC3 (configuration not stated)	20.0%	0.3%	-1.2%
CC(=O)NNC(=S)Nc1cc(S(=O)(=O)N(C)C)ccc1C	-8.2%	1.8%	-3.0%
CCc1cccc(C)c1NC(=O)CCNC(=O)c1cccc(C)c1	-38.6%	-2.7%	·
COc1cccc(C2CC(c3ccccc3OC)n3nc(N)nc3N2)c1 (configuration not stated)	-15.9%	11.0%	1.1%
O=C(OC1CCN(c2ncc(C(F)(F)F)cc2Cl)CC1)c1ccc(Cl)cc1	-5.2%	-0.6%	-5.9%
CCCC(=O)NC(=S)c1c(C)n(C)n(-c2ccccc2)c1=O	-0.2%	-6.8%	1.1%
COc1ccc(CS(=O)(=O)/C(Cl)=C(/Cl)C(=O)Nc2ccc(OC)nc2)cc1	5.01µM*	3.16µM*	-6.7%
O=C(O)Cc1sc(Nc2ccc(F)cc2)nc1-c1cccs1	?	-9.5%	-1.3%
CCCCC(=O)Nc1cccc(NC(=O)c2cccc([N+](=O)[O-])c2)c1	15.5%	2.9%	2.7%
Cn1nccc1C(=O)NC1CCCc2c1cnn2-c1ccc(C(C)(C)C)cc1 (configuration not stated)	?	2.51µM*	·
O=C(CSc1cc(Cl)ccc1Cl)NCC1CCCO1 (configuration not stated)	-37.4%	-5.3%[0.365 µM]	3.8%
Cc1ccc2c(c1)c1n[nH]c(=S)nc1n2CCc1ccccc1	3.98µM*	?	·
Cc1cccc(-n2c(SCC(=O)Nc3nonc3C)nnc2-c2ccoc2C)c1	-0.3%	0.3%	1.2%
SMILES	RORg inh	VP16 counter	Luc counter
CCOC(=O)CSc1nnc([C@H](Cc2ccccc2)NC(=O)OC(C)(C)C)o1	-6.9%	-2.7%	-0.2%
O=C(NNC(=O)c1ccccc1Br)c1ccccc1Cl	24.6%	2.3%	-3.7%
Nc1nc2ccccc2n1C(=O)c1ccccc1	0.631µM*	5.01µM*	11.2µM*
CC(C)C[C@H](NC(=O)c1nc[nH]c1C(=O)NCc1ccccc1)C(=O)OCc1ccccc1	4.47µM*	11.2µM*	·
N#Cc1ccc(COc2cccc3cccnc23)cc1	10µM*	-2.2%	·
CN1Cc2sc(NC(=S)NC(=O)c3ccccc3)c(C#N)c2CC1(C)C	3.16µM*	?	·
O=C(N/N=C/c1ccccn1)c1cc(Br)ccc1O	3.98µM*	4.47µM*	·
CC(C)CC(C)c1cc(N)nc2nc3ccccc3n12 (configuration not stated)	15.8µM*	-12.1%	-1.1%
O=C(Nc1ccc[n+](CC(=O)c2cccc3ccccc23)c1)c1ccccc1	?	11.2µM*	-1.6%
COc1ccc(/C=C/C(=O)NC(=S)N2CCOCC2)cc1	3.98µM*	?	·
NC(=[SH+])N=N/C=C1/C=CC=CN1.O=S(=O)(O)O.[Fe]	·	·	0.5%[7.66 µM]
O=[N+]([O-])c1ccc(N/N=C\c2cccnc2)nc1	-2.0%	5.1%	-2.6%
Cc1ccc2nsnc2c1NC(=S)NC(=O)c1ccco1	-19.2%[10 µM]	-11.8%	0.7%
O=C(COC(=O)c1c[nH]c(=O)[nH]c1=O)Nc1ccccc1Br	0.8%	-2.8%	·
O=C(N/N=C/c1ccccn1)c1cc(-c2ccc(Cl)s2)[nH]n1	?	-6.5%	·
COc1ccc(CCN2CCC[C@H](CN3CCc4cc(OC)c(OC)cc4CC3=O)C2)cc1OC	17.2%	5.3%	·
C=CCn1c(C)c(C(C)=O)cc(NC(=O)c2ccccc2)c1=O	1.4%	-7.8%	-0.7%
Cc1ccc(-n2c(C)cc(/C=N/NC(=O)c3ccc(CN4CCOCC4)cc3)c2C)cc1	7.94µM*	?	-1.7%
Cc1nnc(N/N=C/C(C)c2ccccc2)[nH]c1=O (configuration not stated)	-28.0%	-0.9%	·
Cc1ccc2c(c1)c(C1=NC(=S)NC1=O)c(O)n2C	4.2%	-3.9%	-0.4%
O=C(CN1CCN(Cc2ccc(F)cc2)C1=O)NC1CCCC1	-0.7%	10.1%	-0.3%
CCOc1ccc(N(CC(=O)Nc2ccccc2C(=O)N2CCCC2)S(C)(=O)=O)cc1	11.4%	1.5%	·
CCCOc1ccc(Cc2c(Cl)nc(SC)nc2OC)cc1	41.2%	-14.4%	2.3%
Cc1ccc(-c2nnc(-c3ccccc3Br)o2)cc1	12.6µM*	?	·
Cc1ccccc1OCC(=O)N/N=C/c1ccc2c(c1)OCCO2	-37.2%	?	-2.5%
SMILES	RORg inh	VP16 counter	Luc counter
O=[N+]([O-])c1c(NCCCO)cc(Sc2ccc(Cl)cc2)c2nonc12	5.01µM*	5.01µM*	0.2%
Cc1cc(C)c(OCC(=O)Nc2nc3ccccc3[nH]2)c(C)c1	11.2µM*	-27.1%	1.9%
COc1ccc2nc(C)cc(SCC(=O)N/N=C/c3ccc(O)cc3O)c2c1	17.8µM*	?	-4.3%
O=C(CSc1nnc(C2COc3ccccc3O2)o1)NC1CCCCC1 (configuration not stated)	2.9%	-1.0%	-1.3%
O=C(NCCCCCCNC(=O)ON=C1CCCCC1)ON=C1CCCCC1	-1.5%	12.7%	-1.3%[39.9 µM]
CC(Oc1ccc(Cl)cc1)C(=O)NCC1CCCO1 (configuration not stated)	-17.0%	-4.5%	·
O=C(/C=C/c1ccc2c(c1)OCO2)Nc1cccnc1	-32.9%	?	-22.2%
CC(=O)NC(=S)Nc1cccc2c(C)cc(C)nc12	1.58µM*	11.2µM*	-0.9%
Cc1ccc(NC(=S)NCc2cccs2)c(C)c1	2.24µM*	5.62µM*	13.1%
COC(=O)[C@H](CCCN=C(N)N)NC(=O)CCCc1c(-c2ccccc2)[nH]c2c(F)cc(F)cc12	1.7%	-8.8%	2.0%[39.9 µM]
Cc1ccc(C(=O)NCC#N)cc1	-13.0%	-3.7%	-0.4%
CC(N)C(=O)NCC(=O)NC1CSSCC(C(=O)O)NC(=O)C(CO)NC(=O)C(C(C)O)NC(=O)C(Cc2ccccc2)NC(=O)C(C(C)O)NC(=O)C(CCCCN)NC(=O)C(Cc2c[nH]c3ccccc23)NC(=O)C(Cc2ccccc2)NC(=O)C(Cc2ccccc2)NC(=O)C(CC(N)=O)NC(=O)C(CCCCN)NC1=O (configuration not stated)	13.6%	-2.2%	·
CCC(=O)c1cn(CC(=O)Nc2c(C)cccc2C)c2ccccc12	-3.3%[1.91 µM]	3.5%	·
Cc1ccc(C)c(S(=O)(=O)NC(C)C(=O)NCc2ccccn2)c1 (configuration not stated)	-6.9%	-6.3%	·
Cc1nc2nc(C)c(NS(=O)(=O)c3ccc(Cl)cc3)c(=O)n2[nH]1	-9.7%	-7.0%	·
Nc1c2c(nn1-c1ccccc1)CCC2	-29.8%	-5.4%	·
